E coli growth-1 – E. coli growth inhibition | 330,000 compounds, 0.21% hits | Escherichia coli growth, OD600, 23 h; hits give low values | AID 1053175 | OD600 absorbance (concentration not given with the values);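 active = OD600 absorbance below the run mean of sample wells minus 3.6 SD, in any replicate, cut at about 0.56 in these data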
AddAB inh – less growth of phage-infected E. coli with AddAB; E. coli expressing H. pylori AddAB, absorbance growth; inhibition, % at 11.9 µM; 330,000 compounds, 0.29% hits; in the data active = inhibition above about 12%;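 also: 0% = vehicle wells of infected cells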
Tat export inh – inhibitors of E. coli Tat protein transport; inhibition, % at 10 µM; AID 488895; E. coli MC4100 TorA-mCherry Tat export, fluorescence; 340,000 compounds, 0.036% hits;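 active = mean replicate inhibition at least 50% and at least half of replicates individually reaching 50%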;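 also: exported cargo escapes ClpAP degradation while cytoplasmic cargo is degraded and loses fluorescence; 0% = median of neutral control wells and 100% = median of NaSCN control wells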
E coli growth-2 – reduces bacterial viability in AddAB counter-screen; E. coli V3065 growth, OD600 absorbance, 18 h; inhibition, % at 11.9 µM; 330,000 compounds, 0.27% hits; AID 449728;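 active = inhibition above the campaign's mean inhibition across all tested compounds plus 3 SD, cut at about 9.9% in these data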;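 also: uninfected addAB+ strain grown without phage in ampicillin broth; 0% = DMSO wells and 100% = ciprofloxacin 0.95 µg/ml wells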
phage Ecoli inh – E. coli growth loss with phage present; growth absorbance; inhibition, % at 11.9 µM; 360,000 compounds, 0.26% hits; AID 651602; in the data active = inhibition above about 11%
RecBCD conf – confirmation: growth loss of phage-infected RecBCD+ E. coli (RecBCD inhibitor screen). 890 compounds, 45% hits. inhibition, % at 11.9 µM. shares compounds with phage Ecoli inh. E. coli V66 + T4 2- phage, growth OD;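 active = mean inhibition over triplicates exceeding the hit threshold derived in the original primary screen, cut at about 11% in these data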
Ecoli viability – counter-screen for RecBCD inhibitors: inhibitors of bacterial viability; inhibition, % at 11.9 µM; AID 651983; shares compounds with phage Ecoli inh; E. coli viability, absorbance (OD) growth; 890 compounds, 29% hits; in the data active = inhibition above about 20%;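 also: E. coli strain V66 grown with compound alone and no phage infection; 0% = bacteria with DMSO vehicle only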
AddAB phage OD – growth loss of phage-infected AddAB E. coli, RecBCD counter-screen | shares compounds with phage Ecoli inh | 890 compounds, 45% hits | E. coli expressing H. pylori AddAB + T4 phage, OD growth; gene 2 mutant T4, recBCD-deleted host | inhibition, % at 11.9 µM;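 active = mean inhibition above the solvent-only control wells' mean plus 3 SD, cut at about 22% in these data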;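 also: higher means less bacterial growth from phage killing when AddAB is blocked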
Active calls of the source: *; i = inactive; nt = no result shown. Only some compounds are listed: those with a hit (about 0.5% of all), similar ones and a draw of the others.

SMILES	E coli growth-1	AddAB inh	Tat export inh	E coli growth-2	phage Ecoli inh	RecBCD conf	Ecoli viability	AddAB phage OD
Cc1nc(C)c(C(=O)Nc2cccc(Cl)c2)o1	0.645	1.4	9.3	-1.8	2.4	nt	nt	nt
CC(=O)c1ccc(NC(=O)c2ccc([N+](=O)[O-])o2)cc1	0.474*	nt	1.0	nt	16.8*	11.3*	13.7	65.7*
O=S(=O)(c1ccc(Cl)nc1)N1CCc2ccccc21	0.637	-2.3	0.4	0.8	95.2*	-0.8	0.5	-1.7
CC1OC2CC(=O)OC2C2=C1C(=O)c1c(O)cccc1C2=O (stereo unspecified)	nt	nt	nt	nt	14.1*	8.0	2.7	19.6
CC(C)NC(=O)CC(=O)NN=Cc1ccccc1C(=O)O	0.639	nt	nt	nt	nt	nt	nt	nt
CC(C)C[C@H]1CNC(=S)N1C[C@H]1CCCN1C[C@H](Cc1ccccc1)N1C[C@H](Cc2ccc(O)cc2)N(CC2CCCCC2)C1=S	nt	nt	nt	nt	11.7*	1.7	-0.6	2.8
Cc1ccc(-c2cnc(NCc3cc4c(cc3[N+](=O)[O-])OCO4)n2C)cc1C	0.563	10.1	-39.0	8.5	11.2*	7.4	11.7	8.9
O=C(Nc1cccnc1)Nc1ccccc1Cl	0.699	0.5	-7.1	0.0	3.7	nt	nt	nt
O=C(NNC(=O)c1cc(-c2cccnc2)nc2ccccc12)Nc1ccc(Cl)cc1	0.524*	8.1	-2.4	5.7	13.3*	8.6	9.1	1.8
O=C(O)COc1ccccc1C(Nc1cccnc1)c1cc(Cl)c2cccnc2c1O (stereo unspecified)	0.649	nt	10.6	nt	nt	nt	nt	nt
NC(=S)NN=Cc1nccc2c(N)cccc12	nt	nt	nt	nt	23.1*	31.9*	39.0*	35.0*
Cc1cccc(NC(=O)COC(=O)c2c(-c3ccccc3)noc2C)c1	nt	nt	nt	nt	12.6*	-1.0	-1.1	-0.7
CC(C)c1cccc(C(C)C)c1OC(=O)C1OC(C(C)(C)C)=CC1c1ccccc1 (stereo unspecified)	0.684	nt	nt	nt	nt	nt	nt	nt
COCc1cc(=O)[nH]c(N=C(N)Nc2ccc(Cl)c(Cl)c2)n1	0.701	nt	nt	nt	nt	nt	nt	nt
CCC(C)(C(=O)NC1CCCCC1)N(Cc1cccs1)C(=O)c1ccc(=O)[nH]c1 (stereo unspecified)	0.654	5.1	-4.4	2.6	11.9*	-5.2	-4.2	1.6
Cc1ccc(-n2[nH]c(C)c(C=Nc3ccc(S(=O)(=O)Nc4nccs4)cc3)c2=O)cc1C	0.639	10.9	-5.6	8.0	9.2	nt	nt	nt
O=C(NNC(=O)c1cc2ccccc2cc1O)Nc1ccccc1F	0.682	11.9	-4.8	9.9*	10.9*	6.4	7.2	9.7
COc1ccc(OC)c(C=NNC(=O)c2csc3ccccc23)c1	0.715	nt	nt	nt	nt	nt	nt	nt
O=C(CN1C(=O)COc2ccccc21)Nc1ccccc1F	0.691	-0.1	21.6	1.5	14.1*	-2.7	-2.7	-2.7
CCCCCCCCCCCCCCCC[n+]1ccc(/C=N/O)cc1	nt	0.3	-12.5	0.4	2.6	nt	nt	nt
CC(C)OC(=O)c1ccc(NC(=O)CSc2nc3ncccc3[nH]2)cc1	0.59	11.3	-30.2	6.5	11.0*	4.7	7.2	3.8
O=C(NCC1CCCO1)c1cccc2c1C(=O)c1ccc(Cl)cc1S2(=O)=O (stereo unspecified)	0.709	nt	nt	nt	nt	nt	nt	nt
Cc1ccc2nc(SCC(=O)Nc3ccc4c(c3)OCCO4)[nH]c2c1	0.652	1.1	-0.9	0.3	-1.1	nt	nt	nt
Cc1ccc(NC(=O)NNC(=O)c2cc3ccccc3cc2O)c(C)c1	0.703	11.4	2.0	10.4*	11.7*	7.1	8.4	6.8
CN(C)CCC=C1c2ccccc2CSc2ccccc21	0.689	nt	nt	nt	nt	nt	nt	nt
SMILES	E coli growth-1	AddAB inh	Tat export inh	E coli growth-2	phage Ecoli inh	RecBCD conf	Ecoli viability	AddAB phage OD
CCN(C(C)=O)c1cnc(C=NNC(N)=S)c2ccccc12	nt	nt	-19.2	nt	19.9*	14.8*	17.3	32.0*
CCOC(=O)c1cccc(NC(=S)N2CCN(c3ncc4c(=O)c(C(=O)O)cn(CC)c4n3)CC2)c1	0.684	6.6	9.1	5.7	4.7	nt	nt	nt
O=C(CCn1cnc(-c2ccccc2)c1-c1ccccc1)N/N=C/c1ccccc1O	nt	2.0	1.6	0.9	11.0*	3.5	1.8	4.9
c1ccc(N2CCN(Cc3ccnc4ccccc34)CC2)cc1	0.642	-0.9	8.1	-0.1	1.1	nt	nt	nt
COc1ccc(NC(=O)C2CC(=O)N/C(=N/N=Cc3ccccc3)S2)cc1 (stereo unspecified)	0.63	nt	nt	nt	nt	nt	nt	nt
Cc1ccc(S(=O)(=O)N2CCN(CC(=O)NN=Cc3cccnc3)CC2)cc1	0.679	nt	nt	nt	nt	nt	nt	nt
CCc1noc(C)c1C(=O)OCC(=O)Nc1ccc2c(c1)OCO2	0.682	1.7	-4.3	-1.1	11.8*	2.4	2.4	-1.1
O=C(Nc1cccc([N+](=O)[O-])c1)c1ccc([N+](=O)[O-])o1	nt	nt	nt	nt	20.5*	14.8*	17.4	89.8*
Oc1ccc(/C=N/N=C(c2ccccc2)c2ccccc2)c(O)c1O	nt	6.2	1.2	5.1	14.2*	2.5	3.5	5.4
CC(C)=CCCC(C)=CCCC(C)=CCOc1ccc2ccc(=O)oc2c1	0.712	nt	nt	nt	nt	nt	nt	nt
Cc1ccccc1C(=O)NCC(C)NC(=O)c1ccccc1C (stereo unspecified)	0.688	-0.1	-4.4	2.2	99.8*	-2.7	-1.5	1.5
Cc1cccc(NC(=O)NNC(=O)c2ccc3ccccc3c2O)c1	0.699	nt	-5.9	nt	10.6	nt	nt	nt
COc1cc(C=NOCC(=O)Nc2cc(C)cc(C)c2)ccc1OCc1ccc(Cl)cc1	0.737	nt	nt	nt	nt	nt	nt	nt
Cc1ccc(C(=O)ON=C2CC3CCC2(C)C3(C)C)cc1 (stereo unspecified)	0.688	nt	nt	nt	nt	nt	nt	nt
COCCNc1nnc(Cc2ccc(OC)c(OC)c2)c(=O)[nH]1	0.629	-1.7	2.8	-0.4	-0.2	nt	nt	nt
Oc1ccc(-c2nc3ccccc3nc2-c2ccccc2)cc1	0.701	0.5	-1.0	0.3	32.6*	-1.3	-1.3	-0.5
COc1cccc(/C=N/Nc2ccc([N+](=O)[O-])cc2)c1O	nt	0.2	-14.9	-0.7	1.1	nt	nt	nt
O=C(CN1CCOCC1)NN=Cc1ccc([N+](=O)[O-])o1	nt	nt	nt	nt	17.4*	10.4	9.5	53.8*
O=c1oc2ccccc2c(O)c1C=Nc1ncccn1	0.718	nt	nt	nt	nt	nt	nt	nt
C=CCN1C(=O)[C@@H]2Cc3c([nH]c4ccccc34)C(c3cc(OC)c(OC)c(OC)c3)N2C1=S (stereo partly specified)	0.69	-0.9	-5.9	-2.2	6.0	nt	nt	nt
CC(=NNc1nncc2ccccc12)c1ccc(OCC(=O)N(C)C)cc1	0.718	nt	nt	nt	nt	nt	nt	nt
COc1ccc(C=NNC(=O)CNC(=O)/C=C/c2ccc(OC)cc2)cc1	0.648	nt	nt	nt	nt	nt	nt	nt
CCCCCCC(=O)N1CCN(c2cc3c(cc2F)c(=O)c(C(=O)O)cn3CC)CC1	nt	10.4	-2.0	8.3	3.4	nt	nt	nt
Cc1cc(C(=O)N(C2CCCCC2)C2CCCCC2)no1	0.636	2.7	0.0	-2.9	12.1*	-0.6	-0.3	-1.0

Assay outcomes (PubChem)
